Screening data: PubChem, Sanford-Burnham Center for Chemical Genomics
Hits are enriched below; roughly 3% of the tested compounds scored in any of these assays.
SENP8 block-1: SENP8 (human) protease inhibition; recombinant SENP8, Nedd8 substrate fluorescence; hit rate 0.64% among 360,000; Q96LD8; AID 602440; inhibition, % at 20 µM; in the data active = inhibition mostly above about 40%, no sharp cut-off; inactive = mostly below about 27%
Target sequence (Q96LD8 whole entry, looked up): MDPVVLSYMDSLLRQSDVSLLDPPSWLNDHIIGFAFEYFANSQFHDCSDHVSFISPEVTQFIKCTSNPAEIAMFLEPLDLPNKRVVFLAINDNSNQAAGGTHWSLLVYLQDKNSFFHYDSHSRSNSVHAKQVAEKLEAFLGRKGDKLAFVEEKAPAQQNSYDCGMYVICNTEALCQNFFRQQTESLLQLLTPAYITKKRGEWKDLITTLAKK
SENP7 block: inhibitors of human SENP7 protease; Q9BQF6; AID 434973; recombinant SENP7, Z-RLRGG-aminoluciferin luminescence, 40 min; hit rate 1.5% among 330,000; inhibition, % at 5 µM;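 active = inhibition above about 50% at the single test dose, limit read from the data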;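 note: plate controls were DMSO with enzyme for no effect and no enzyme buffer wells for full effect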
C8 TRAIL sens: sensitizes caspase-8 expressing cells to TRAIL; hit rate 1% among 360,000; inhibition (viability loss, TRAIL sensitization), % at 10 µM; NB7+C8 cells + TRAIL, ATPlite viability luminescence;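 active = compounds causing at least 50% loss of cell viability in the single-dose screen, relative to plate controls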
SENP8 block-2: SENP8 protease inhibition | Q96LD8 | purified SENP8, Z-RLRGG-aminoluciferin cleavage, luminescence | inhibition, % at 10 µM | hit rate 1.2% among 330,000; in the data active = inhibition above about 50%
SENP6 inh: SENP6 protease inhibition. Q9GZR1. Recombinant SENP6 catalytic domain, aminoluciferin luminescence. inhibition, % at 10 µM. hit rate 1.8% among 330,000;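 active = inhibition above about 50% at the single tested dose, limit read from the data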;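 note: plate controls were DMSO wells with enzyme for no effect and DMSO wells lacking enzyme for full effect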
PPC-1+TRAIL kill: PPC-1 cancer cell killing with TRAIL present. PPC-1 cells + TRAIL, ATPLite viability luminescence. cell killing (% activity), % at 4 µM or 5 µM. hit rate 0.41% among 220,000. AID 1443;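 active = cell killing above 50% in the first pass at 4 µM, then a duplicate retest at 5 µM averaging 50% or more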;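 note: plate controls were cells with TRAIL plus DMSO for no effect and medium-only wells lacking cells for full effect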
Active calls of the source: *; i = inactive; / = no result shown.

SMILES	SENP8 block-1	SENP7 block	C8 TRAIL sens	SENP8 block-2	SENP6 inh	PPC-1+TRAIL kill
N#CC1=C(N)SC(N)=C(C#N)C1c1ccnc2ccccc12	-306	-2	-14	-9	1	15
CCC(c1ccccc1)C(CC)c1cc(O)c(O)c(O)c1 (centres undefined)	64*	/	8	/	/	/
C[C@H](NC(=O)c1nc[nH]c1C(=O)N[C@@H](CCCCNC(=O)OC(C)(C)C)C(=O)OC(C)(C)C)C(=O)OCc1ccccc1	1	7	23	-5	-13	/
Nc1[nH]n2c(=O)cc(-c3ccccc3)nc2c1N=Nc1ccccc1	57*	13	19	1	9	-6
CC(=O)N(C)c1ccc(NC(=O)/C=C/c2ccccc2Cl)cc1	22	2	19	-7	-4	15
COc1ccc(OC)c(NC(=O)c2nc(S(=O)(=O)Cc3ccccc3)ncc2Cl)c1	14	-3	96*	4	-4	/
COc1cc(/C=C2\SC(=S)N(NS(=O)(=O)c3ccccc3)C2=O)ccc1O	48*	-8	-8	-8	8	2
Nc1nc(N)c(-c2cccc(C(F)(F)F)c2)c(Cc2cccc(C(F)(F)F)c2)n1	10	/	78*	/	/	/
FC(F)(F)c1ccc(-c2noc(CN3CCCN(C4CCCCC4)CC3)n2)cc1	16	-8	13	-6	-17	30
O=C1/C(=C/C=C/c2ccco2)SC(=S)N1c1ccc(O)cc1	46*	9	14	4	-53	6
O=C1c2cccc(O)c2C(=O)c2c(O)cccc21	/	12	/	1	7	12
COc1ccc(NCC(=O)Nc2cccc(C(F)(F)F)c2)cc1S(=O)(=O)N1CCOCC1	-48	2	-7	5	-7	/
C[C@@](Cc1ccc(O)c(O)c1)(NN)C(=O)O	39*	/	4	/	/	9
CCOc1ccc(C(=O)Nc2cccc3ncccc23)cc1Br	-4	-2	-3	-5	5	17
CC(=O)Oc1ccccc1Cn1c(C)c(C(=O)NCCC#N)sc1=O	2	/	-4	/	/	/
OC[C@@H]1CC[C@@H](Cc2ccc(-c3ccccc3)cc2)O1	18	63*	1	/	/	/
Cc1nc2ccc(NC(=O)c3cccs3)cc2s1	2	-2	-12	-12	-7	/
CC[C@H]1CN2CCc3cc(OC)c(OC)cc3C2C[C@@H]1C[C@H]1NCCc2cc(OC)c(OC)cc21 (some centres undefined)	6	-14	56*	6	11	/
O=[N+]([O-])c1ccc(S(=O)(=O)Nc2cccc(-c3ccc(N4CCOCC4)nn3)c2)cc1	6	6	51*	-4	4	/
CCOC(=O)Cn1nc(C)n(-c2ccccc2)c1=O	3	0	-21	5	-11	6
N#C/C(=N\Nc1ccc(Cl)cc1)C(N)=S	46*	-32	16	16	33	8
Cc1cccc2nc(COc3ccc(-c4ccccc4)cc3)cn12	/	95*	/	92*	94*	-26
CCOc1cccc(C(=O)Nc2ccc3[nH]ncc3c2)c1	12	-17	62*	-10	-11	/
CN(C)c1ccc(/C=N/N=C2/NC(=O)/C(=C/c3ccc([N+](=O)[O-])cc3)S2)cc1	4	34	87*	36	69*	54*
Cc1ccc(CNC(=O)COc2ccc(S(=O)(=O)N3CCCC3)cc2)cc1	17	4	-26	-2	-18	/
SMILES	SENP8 block-1	SENP7 block	C8 TRAIL sens	SENP8 block-2	SENP6 inh	PPC-1+TRAIL kill
N/C(=N\N=C\c1ccc(O)c(O)c1)c1nonc1N	15	99*	-2	96*	99*	1
COc1ccccc1/C=N/N1C(=O)c2cccc3cccc(c23)C1=O	10	-4	-2	-1	-15	8
CC1=NC(=O)C(N=Nc2ccccc2)N1c1ccccc1 (centres undefined)	46*	4	13	-6	-10	18
COc1cc2sc(-c3ccc(S(C)(=O)=O)cc3)c(C(=O)NCc3ccc(C)o3)c2cc1OC	i	6	1	3	-16	/
Oc1c(CN2CCCCC2)cc(COCc2ccccc2)c2cccnc12	22	-4	56*	1	-21	15
Cc1ccc(-c2csc(NC(=O)c3ccc(-c4ccccc4)cc3)n2)o1	-92	15	66*	8	15	21
